# Assay results as given in PubChem BioAssay (EPA / NIEHS).
# Values joined by “and” are separate entries in the source; they are usually repeats but may differ in a detail not shown here. Identical values can stand only once. The source holds several records for some structures; these can differ, active in one and inactive in another. Active and inactive are the calls of the source. How the source made its calls: active means hit-call score of the fitted dose curve at least 0.9, where 1 is the maximum; inactive means score below 0.9.
# Experiments:
# [1] = CCTE_Shafer_MEA_dev_mutual_information_norm: CCTE's Neural Network Formation Assay for Mutual Information Normalization, Shafer Lab (AID 2284091)
# In short: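 Shared information across electrodes, tracked on days 5, 7, 9 and 12 of network development and collapsed as trapezoidal area under the curve. Rat cortical cultures were treated continuously from plating, with treatment renewed at feeds on DIV 5 and 9; DMSO baseline, negative-direction fit.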
# [2] = CCTE_Shafer_MEA_dev_correlation_coefficient_mean: CCTE's Neural Network Formation Assay for Mean Correlation Coefficient, Shafer Lab (AID 2284093);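 on AC50: well mean pairwise spike train correlation integrated as AUC over recording days 5 to 12; potency fitted for loss of correlation relative to DMSO vehicle wells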
# In short: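 Read-out: well-mean correlation coefficient of spike trains between electrode pairs, collapsed over four recording days as trapezoidal area-under-the-curve. Developing rat cortical neuron networks grown on MEAs received test chemical continuously from plating.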
# [3] = BSK_BT_PBMCCytotoxicity: PBMC Cytotoxicity Assessment in the BioMAP Diversity Plus: BT Assay (AID 2284225); conditions: primary human B cells with PBMC;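 further: PBMC viability measured by Alamar Blue dye reduction fluorescence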
# In short: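 Viability by Alamar Blue reduction (6 h, ex/em 546/580 nm) after 90 h culture of SEB/TSST-1-activated PBMC (20 ng/mL each) given compound 1 h before activation. DMSO served as baseline for curve fitting.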
# [4] = read-out: Secreted IgG (sIgG), gene 3500; experiment: BSK_BT_sIgG: BioMAP Diversity Plus: BT Assay for Secreted IgG (sIgG) Biomarker Activity (AID 2284226); conditions: primary human B cells with PBMC
# In short: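 ELISA quantitation of secreted IgG from human B cells co-cultured with PBMC, sampled 24 h post-dosing. Values fitted relative to DMSO vehicle as baseline, positive fitting direction.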
# [5] = BSK_BT_Bcell_Proliferation: Viability Assessment in the BioMAP Diversity Plus: BT Assay for B cell Proliferation (AID 2284227); conditions: primary human B cells with PBMC
# In short: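 SRB-based protein staining (0.1% SRB after 10% TCA fixation, 560 nm) quantifies proliferation in human B cells co-cultured with PBMC, 72 h post-dosing, with signal gain scored relative to DMSO negative control.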
# [6] = read-out: Interleukin 17A (IL17A), IL17A (gene 3605); experiment: BSK_BT_xIL17A: BioMAP Diversity Plus: BT Assay for Interleukin 17A (IL17A) Biomarker Activity (AID 2284229); conditions: primary human B cells with PBMC
# In short: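 B cells co-cultured with PBMC were exposed to test chemicals, and secreted IL-17A was quantified 24 h after dosing by Luminex xMAP bead immunoassay. Activity was fitted in the gain direction against DMSO as baseline.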
# [7] = read-out: Tumor necrosis factor (Homo sapiens) (UniProt P01375); experiment: BSK_BT_xTNFa: BioMAP Diversity Plus: BT Assay for Tumor necrosis factor alpha (TNF-alpha) Biomarker Activity (AID 2284230); conditions: primary human B cells with PBMC
# In short: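 Compounds were added to a B cell plus PBMC co-culture, and after 24 h secreted TNF-alpha was quantified with Luminex xMAP technology, with responses fitted upward from the DMSO control.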
# [8] = read-out: Vascular cell adhesion molecule 1 (VCAM1), VCAM1 (gene 7412); experiment: BSK_MyoF_VCAM1: BioMAP Diversity Plus: MyoF Assay for Vascular cell adhesion molecule 1 (VCAM1) Biomarker Activity (AID 2284231); conditions: primary human lung fibroblasts
# In short: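 Primary human lung fibroblasts were dosed with test chemical for 24 h, then cell-surface VCAM-1 was measured by ELISA. Activity was fitted in the positive direction against DMSO as negative control and baseline.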
# [9] = read-out: Collagen I, COL1A1 (gene 1277); experiment: BSK_MyoF_CollagenI: BioMAP Diversity Plus: MyoF Assay for Collagen I Biomarker Activity (AID 2284238); conditions: primary human lung fibroblasts
# In short: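 Human lung fibroblasts were exposed to test chemical for 24 h, then Collagen I was quantified by ELISA. Activity was fitted in the increasing direction against DMSO as the negative control and baseline.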
# [10] = read-out: Collagen III, COL3A1 (gene 1281); experiment: BSK_MyoF_CollagenIII: BioMAP Diversity Plus: MyoF Assay for Collagen III Biomarker Activity (AID 2284239); conditions: primary human lung fibroblasts
# In short: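 Human lung fibroblasts were dosed with chemicals and, 24 hours later, collagen III was measured by ELISA. Activity was fitted in the positive direction against the DMSO negative-control baseline.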
# [11] = CCTE_Mundy_HCI_hNP1_Casp3_7: CCTE's Caspase-Glo 3/7 Assay in human neuroprogenitor cells for Apoptosis, Mundy Lab (AID 2284240)
# In short: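 Apoptosis is scored by activated caspase-3/7 luminescence in WA09-derived neural progenitor cells, measured 26.5 h after chemical dosing. Values represent gain of signal relative to DMSO vehicle.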
# [12] = read-out: Interleukin 17F (IL17F), IL17F (gene 112744); experiment: BSK_BT_xIL17F: BioMAP Diversity Plus: BT Assay for Interleukin 17F (IL17F) Biomarker Activity (AID 2284243); conditions: primary human B cells with PBMC
# In short: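 B cell/PBMC co-culture (human primary), 24 h compound exposure; sIL-17F by Luminex xMAP; gain-of-signal fit vs DMSO baseline.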
# [13] = read-out: Actin alpha 1 (ACTA1), ACTA1 (gene 58); experiment: BSK_MyoF_ACTA1: BioMAP Diversity Plus: MyoF Assay for Actin alpha 1 (ACTA1) Biomarker Activity (AID 2284244); conditions: primary human lung fibroblasts
# In short: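 alpha-SMA levels read by ELISA against DMSO baseline, 24 h post-dose, in primary human lung fibroblasts. Parallel cultures stained with 0.1% SRB after 10% TCA fixation (560 nm) to flag overt cytotoxicity.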
# [14] = read-out: Interleukin 2 (IL2), IL2 (gene 3558); experiment: BSK_BT_xIL2: BioMAP Diversity Plus: BT Assay for Interleukin 2 (IL2) Biomarker Activity (AID 2284245); conditions: primary human B cells with PBMC
# In short: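 Secreted IL-2 was read by Luminex xMAP from B cells co-cultured with PBMC (human primary) 24 h post-dosing; activity was analysed as gain of signal relative to DMSO vehicle.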
# [15] = read-out: Basic fibroblast growth factor (bFGF), FGF2 (gene 2247); experiment: BSK_MyoF_bFGF: BioMAP Diversity Plus: MyoF Assay for Basic fibroblast growth factor (bFGF) Biomarker Activity (AID 2284246); conditions: primary human lung fibroblasts
# In short: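 bFGF was measured by ELISA in primary human lung fibroblasts 24 h after chemical addition. Signal was analysed as positive-direction change relative to DMSO baseline.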
# [16] = read-out: Monokine induced gamma interferon (MIG), CXCL9 (gene 4283); experiment: BSK_KF3CT_MIG: BioMAP Diversity Plus: KF3CT Assay for Monokine induced gamma interferon (MIG) Biomarker Activity (AID 2284248); conditions: primary human keratinocytes with fibroblasts
# In short: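 Human keratinocyte plus foreskin fibroblast primary co-culture dosed with test chemical for 24 h; MIG level measured by ELISA and fitted in the positive direction against DMSO as baseline.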
# [17] = read-out: Interleukin 6 (IL6), IL6 (gene 3569); experiment: BSK_BT_xIL6: BioMAP Diversity Plus: BT Assay for Interleukin 6 (IL6) Biomarker Activity (AID 2284228); conditions: primary human B cells with PBMC
# In short: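 Human B cell plus PBMC co-culture exposed to test chemical for 24 h; secreted IL-6 quantified by Luminex xMAP bead assay. Activity fitted in the positive direction against DMSO as negative control and baseline.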
# [18] = read-out: Collagen IV, COL4A1 (gene 1282); experiment: BSK_MyoF_CollagenIV: BioMAP Diversity Plus: MyoF Assay for Collagen IV Biomarker Activity (AID 2284247); conditions: primary human lung fibroblasts
# In short: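 Collagen IV quantified by ELISA in human lung fibroblast cultures 24 h after chemical treatment, with DMSO as baseline. Parallel SRB staining (0.1% SRB after TCA fixation, 560 nm) flags overt cytotoxicity.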
# Chain of Tumor necrosis factor (Homo sapiens) (P01375 whole entry, looked up): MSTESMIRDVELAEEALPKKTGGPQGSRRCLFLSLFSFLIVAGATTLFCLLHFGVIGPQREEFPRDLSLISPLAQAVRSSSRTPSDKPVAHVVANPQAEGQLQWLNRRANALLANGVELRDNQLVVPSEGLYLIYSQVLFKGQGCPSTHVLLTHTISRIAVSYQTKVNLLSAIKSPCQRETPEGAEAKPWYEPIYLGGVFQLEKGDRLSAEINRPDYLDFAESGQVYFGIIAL
smiles,measurement,setting,value
NC(=O)C(F)(F)C(F)(F)C(F)(F)C(F)(F)C(N)=O,outcome,[1],inactive
same,outcome,[2],inactive
same,outcome,[3],inactive
same,outcome,[4],inactive
same,outcome,[5],inactive
same,outcome,[6],inactive
same,AC50,[7],221 nM (active)
same,outcome,[7],inactive
same,outcome,[8],inactive
same,outcome,[9],inactive
same,outcome,[10],inactive
same,outcome,[11],inactive
same,outcome,[12],inactive
same,outcome,[13],inactive
same,outcome,[14],inactive
same,outcome,[15],inactive
same,outcome,[16],inactive
CNS(=O)(=O)C(F)(F)C(F)(F)C(F)(F)C(F)(F)C(F)(F)C(F)(F)C(F)(F)C(F)(F)F,outcome,[1],inactive
same,outcome,[2],inactive
same,outcome,[3],inactive
same,AC50,[4],27.6 µM (active)
same,outcome,[4],inactive
same,outcome,[5],inactive
same,outcome,[6],inactive
same,AC50,[7],44900 nM (active)
same,outcome,[7],inactive
same,outcome,[8],inactive
same,outcome,[9],inactive
same,outcome,[10],inactive
same,AC50,[12],16.4 µM (active) and 7.34 µM (active)
same,outcome,[13],inactive
same,outcome,[14],inactive
same,outcome,[15],inactive
same,outcome,[16],inactive
O=C=Nc1cccc2c(N=C=O)cccc12,outcome,[3],inactive
same,AC50,[4],12 µM (active)
same,outcome,[5],inactive
same,outcome,[17],inactive
same,outcome,[6],inactive
same,outcome,[7],inactive
same,outcome,[8],inactive
same,outcome,[9],inactive
same,outcome,[10],inactive
same,outcome,[12],inactive
same,outcome,[13],inactive
same,outcome,[14],inactive
same,outcome,[15],inactive
CCN(CC)c1ccc(C=O)c(O)c1,outcome,[3],inactive
same,AC50,[4],20 µM (active)
same,outcome,[5],inactive
same,outcome,[17],inactive
same,outcome,[6],inactive
same,outcome,[7],inactive
same,outcome,[8],inactive
same,outcome,[9],inactive
same,outcome,[10],inactive
same,outcome,[12],inactive
same,outcome,[13],inactive
same,outcome,[14],inactive
same,outcome,[15],inactive
OCC(F)(F)C(F)(F)C(F)(F)C(F)(F)C(F)(F)C(F)(F)C(F)(F)C(F)(F)CO,outcome,[1],inactive
same,AC50,[2],24.1 µM (active)
same,AC50,[3],46.1 µM (active) and 47.5 µM (active)
same,AC50,[4],49.8 µM (active) and 47.1 µM (active)
same,AC50,[5],46.8 µM (active) and 47.9 µM (active)
same,AC50,[6],51.3 µM (active) and 19.6 µM (active)
same,AC50,[7],45.6 µM (active) and 54 µM (active)
same,AC50,[8],47.9 µM (active) and 45.4 µM (active)
same,AC50,[9],40.4 µM (active)
same,outcome,[9],inactive
same,AC50,[10],37.1 µM (active) and 45.7 µM (active)
same,AC50,[12],53.8 µM (active) and 38.5 µM (active)
same,AC50,[13],44.9 µM (active) and 42.5 µM (active)
same,AC50,[14],54.7 µM (active) and 46.9 µM (active)
same,AC50,[15],54.4 µM (active)
same,outcome,[15],inactive
same,AC50,[16],49.2 µM (active) and 48.4 µM (active)
OC(O)C(F)(F)C(F)(F)F,outcome,[1],inactive
same,outcome,[2],inactive
same,outcome,[3],inactive
same,outcome,[4],inactive
same,outcome,[5],inactive
same,outcome,[17],inactive
same,outcome,[6],inactive
same,outcome,[7],inactive
same,outcome,[8],inactive
same,outcome,[9],inactive
same,outcome,[10],inactive
same,outcome,[12],inactive
same,outcome,[13],inactive
same,outcome,[14],inactive
same,outcome,[15],inactive
same,outcome,[18],inactive
same,outcome,[16],inactive
NC(=O)C(F)(F)C(F)(F)C(F)(F)C(F)F,outcome,[1],inactive
same,outcome,[2],inactive
same,outcome,[3],inactive
same,outcome,[4],inactive
same,outcome,[5],inactive
same,outcome,[6],inactive
same,outcome,[7],inactive
same,outcome,[8],inactive
same,outcome,[9],inactive
same,outcome,[10],inactive
same,outcome,[12],inactive
same,outcome,[13],inactive
same,outcome,[14],inactive
same,outcome,[15],inactive
same,outcome,[16],inactive
